Hits are enriched below; roughly 6.1% of the tested compounds scored in any of these assays.
ATXN2 expr inh – reduces ATXN2 reporter expression in HEK-293 cells. 360,000 tested, 0.72% active. HEK-293 ATXN2-luciferase reporter, luminescence, 24 h. Potency, µM (highest dose often 57 µM), hits mostly inhibitors; further: nearly all actives have a fitted effect of over 55% in size
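ATXN2-luciferase reporter cells (luciferase flanked by upstream and downstream ATXN2 gene portions) were treated 24 h at 37 °C with compounds at up to 57 uM. SteadyGlo luminescence gave expression; GF-AFC fluorescence gave viability.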
RORg inh – inhibitors of mouse ROR gamma transcriptional activity; Potency, µM (doses to about 53.6 µM), usual class: inhibitors; Drosophila S2 Gal4-RORgamma UAS-luciferase reporter, 20 h; AID 2551; 310,000 tested, 5.4% active; P51450; further: nearly all actives have a fitted effect of over 60% in size
Target sequence (P51450 whole entry, looked up, the tested form may be a part): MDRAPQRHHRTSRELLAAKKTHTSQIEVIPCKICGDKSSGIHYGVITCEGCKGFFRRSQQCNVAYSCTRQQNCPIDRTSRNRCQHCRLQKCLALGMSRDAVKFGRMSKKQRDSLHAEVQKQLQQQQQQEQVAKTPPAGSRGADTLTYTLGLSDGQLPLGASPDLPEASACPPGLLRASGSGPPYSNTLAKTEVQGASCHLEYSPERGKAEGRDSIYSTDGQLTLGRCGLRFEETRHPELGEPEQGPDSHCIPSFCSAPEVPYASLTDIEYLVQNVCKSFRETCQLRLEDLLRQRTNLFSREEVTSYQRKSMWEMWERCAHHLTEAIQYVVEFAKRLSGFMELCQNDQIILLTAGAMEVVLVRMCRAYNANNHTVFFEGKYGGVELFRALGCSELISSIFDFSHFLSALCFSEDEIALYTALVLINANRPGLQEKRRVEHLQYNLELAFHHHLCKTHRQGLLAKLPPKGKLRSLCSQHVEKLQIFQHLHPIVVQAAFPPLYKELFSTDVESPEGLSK
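Compounds are pin-transferred onto Drosophila Schneider cells expressing a copper-inducible Gal4–ROR gamma transactivation domain fusion. After 1 hr, copper sulfate is added to 700 uM final; luciferase is read 20 hr later.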
HepG2 viability – kills HepG2 cells in TGF-b inhibitor counter-screen. HepG2 CAGA-GFP viability, ATP luminescence, 18 h. Potency, µM (series often up to 46.1 µM), most hits filed as cytotoxic. 410,000 tested, 0.76% active. AID 588856
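CellTiter-Glo luminescence gave cytotoxicity after 18 hours at 37 degrees C. The cells were HepG2 CAGA-GFP in 1% FBS DMEM, stimulated with 500 pg/mL TGF-beta after compound addition. %Activity was normalised to no-cell wells (complete cell-killing) and DMSO (no toxicity), and curves were fitted and classified.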
ATXN viability – reduces viability in counter-screen for ATXN expression inhibitors | S2 cells (HEK-293 line with an ATXN2-luciferase reporter) viability, CellTiter-Fluor protease fluorescence, 24 h | 400,000 tested, 0.49% active | AID 651635 | Potency, µM (titrated, usually from 56.7 µM), most hits filed as cytotoxic; further: nearly all actives have a fitted effect of over 40% in size
TGFb SMAD3 inh – blocks TGF-b signaling. Potency, µM (top dose mostly 46.1 µM), most hits filed as inhibitors. HepG2 CAGA-GFP TGF-b/SMAD3 reporter, GFP fluorescence, 18 h; TGF-beta stimulated, 500 pg/mL final. 410,000 tested, 1.2% active; further: nearly all actives have a fitted effect of over 65% in size
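GFP signal (ex488/em500-530) from TGF-beta-stimulated HEPG2 CAGA-GFP cells, 500 pg/mL final, 18 h at 37 degrees C in DMEM plus 1% FBS, normalized to unstimulated and DMSO-stimulated controls.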
Gal4-VP16 FLuc – Gal4-VP16 reporter inhibition counter-screen; Drosophila S2 Gal4-VP16 UAS-luciferase, luminescence, 20 h; Potency, µM (series often up to 53.6 µM), actives largely listed as inhibitors; 310,000 tested, 3.5% active;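 further: Gal4-VP16 expression switched on by copper sulfate through the metallothionein promoter; nearly all actives have a fitted effect of over 50% in size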
A number is an active result; i = inactive; ? = inconclusive; nt = no result shown; [ ] = another dose, or the depositor's remark. The call rests on the fitted dose curve; in most records, active means well fitted curve in the direction sought with a large enough effect; inconclusive means small, poorly fitted or top-dose-only effect, or another doubt; inactive means no such curve, though single readings can be large; an effect the other way counts as inactive or inconclusive.

SMILES	ATXN2 expr inh	RORg inh	HepG2 viability	ATXN viability	TGFb SMAD3 inh	Gal4-VP16 FLuc
O=C(N/N=C/c1ccccc1Cl)c1ccncc1	nt	i	i	i	i	i
Cc1cc(C(=O)COC(=O)c2ccc(O)cc2)c(C)n1CC1CCCO1 (stereo not given)	i	7.08µM	i	?	i	i
O=[N+]([O-])c1ccc(N=Nc2c(O)[nH]c3ccc(F)cc23)cc1	i	i	i	?	i	i
S=C(NCc1ccco1)N/N=C/c1cccnc1	nt	11µM	i	i	i	?
CCOC(=O)/C(=N/Nc1ccccc1)Sc1nnnn1-c1ccc(C)cc1	i	?	i	i	i	i
COc1ccc(NC(=O)COC(=O)C(NC(=O)c2ccc(C)cc2)C(C)C)cn1 (stereo not given)	i	nt	i	?	i	nt
Cc1cc2nc(CCN(C(=S)NCC3CCCO3)C3CCCC3)[nH]c2cc1C (stereo not given)	i	13µM	i	?	?	?
COc1ccc(/C=N/NC(=S)Nc2ccccc2)cc1COc1ccc(F)cc1F	i	0.63µM	i	i	i	1µM
C[C@@H](O)CCC[C@H](O)/C=C/[C@H]1[C@H](O)CC(=O)[C@@H]1C/C=C\CCCC(=O)O	nt	i	nt	nt	nt	i
Oc1ccc(C[C@H]2CN([C@@H](Cc3ccc(O)cc3)CN3CCC[C@@H]3CN3C(=S)NC[C@@H]3Cc3ccccc3)C(=S)N2CCc2ccccc2)cc1	?	nt	i	?	?	nt
CSc1cccc(NC(=S)N(Cc2ccc(C)cc2)Cc2ccccn2)c1	i	13µM	i	i	i	i
Cc1ccc(Nc2nc(N)c([N+](=O)[O-])c(NCCO)n2)cc1C	i	i	i	i	?	i
COc1ccc(C2=C/C(=C\c3ccccc3OC(C)=O)C(=O)O2)cc1	nt	i	i	i	i	i
CCOc1cc(N2CCOCC2)c(OCC)cc1NC(=O)c1ccccc1C	i	i	i	i	i	i
CCOC(=O)C1=CN(Cc2ccco2)S(=O)(=O)NC1c1ccc(F)c(Cl)c1 (stereo not given)	i	nt	i	i	i	nt
Cc1cccc(OCCCOc2cccc3cccnc23)c1C	i	13µM	i	i	?	?
CCc1nnc(NC(=O)C2c3ccccc3Oc3ccccc32)s1	i	11.2µM	i	i	i	?
Nc1nc(=S)c2snnc2[nH]1	nt	nt	i	nt	i	nt
CCc1ccc(-c2csc(NC(=O)C3=NN(c4ccccc4)C(=O)CC3)n2)cc1	nt	i	i	i	i	?
O=C(N/N=C/c1ccc(-c2cccc([N+](=O)[O-])c2)o1)c1ccccc1O	?	3.2µM	i	i	i	2.2µM
COC(=O)c1ccccc1NC(=O)CN1CCC(n2nnc3cc(C(F)(F)F)ccc32)CC1	i	i	i	i	i	i
Cc1cccc(OCC(=O)Nc2ccccc2OCc2cc(=O)n3cc(C)ccc3n2)c1	nt	nt	i	nt	i	nt
CCOc1ccc(CCNC(=O)CSc2nc3ccccc3nc2Cc2ccc(C)cc2)cc1OCC	i	nt	i	i	i	nt
Cc1ccc2c(n1)Oc1ccc(C(C)C(=O)OCC(=O)N(C)C)cc1C2 (stereo not given)	i	nt	nt	i	nt	nt
Oc1c(C(Nc2nccs2)c2ccc(C(F)(F)F)cc2)ccc2cccnc12 (stereo not given)	12.6µM	0.562µM	i	i	22.4µM	1µM
SMILES	ATXN2 expr inh	RORg inh	HepG2 viability	ATXN viability	TGFb SMAD3 inh	Gal4-VP16 FLuc
Cc1ccc2nc(Cl)c3cc(C(=O)NCCCN4CCC(C)CC4)sc3c2c1	nt	nt	i	nt	i	nt
Cc1ccccc1C(=O)Nc1ccnc(-c2ccncc2)n1	i	i	i	?	i	i
Cc1c(Cl)ccc2c(C(=O)NC(C)c3ccncc3)cc(-c3ccncc3)nc12 (stereo not given)	nt	?	nt	nt	nt	13µM
Cc1ccc(-n2c(=O)c3c(C)c(C(=O)N(C)C)sc3n(CC(=O)N(C)c3ccccc3)c2=O)cc1C	nt	nt	i	nt	i	nt
CC1CCC2(CC1)C(Nc1cccc(Cl)c1)=NC(=S)N2CC#N (stereo not given)	i	3.5µM	i	i	?	3.2µM
CC(/C=N/n1c(COc2ccccc2)n[nH]c1=S)=C\c1ccccc1	nt	2.51µM	i	nt	i	?
O=C(CCCl)Nc1nnc(SCC(=O)NC2CCCC2)s1	i	i	i	i	?	2µM
CCCN1C(=O)C(Cc2nc3ccccc3c(=O)n2CC)c2cc(Br)ccc21 (stereo not given)	nt	nt	i	nt	7.94µM	nt
COc1ccc(-c2noc(-c3ccc(N4CCN(C)CC4)c([N+](=O)[O-])c3)n2)cc1OC	i	nt	11µM	?	?	nt
COc1ccc(OC)c(CNC(=O)c2ccc(C)c(NC(=O)c3nsc4ccccc34)c2)c1	i	nt	i	i	i	nt
C(=N\NC1=Nc2cccc3cccc1c23)/c1ccccn1	nt	0.04µM	i	?	2µM	nt
Cc1ccc(-n2ncc3c(NCCCN(C)C)ncnc32)cc1Cl	?	nt	13µM	nt	?	nt
COc1cc2nc(=S)n3[nH]c(COc4ccccc4C)nc3c2cc1OC	?	0.199µM	i	?	i	0.398µM
CCOC(=O)c1cnc(-n2nc(C)cc2C)nc1NCc1ccc2c(c1)OCO2	i	3.55µM	i	?	i	3.16µM
Oc1c(N=Nc2ccc(F)cc2)ccc2ccccc12	i	i[1.91 µM]	i	?	?	?
COc1ccc(C(=O)Nc2ccccc2N2CCN(C(=O)C(C)C)CC2)cc1Cl	i	i	i	i	i	i
CC1(C)COC(/C=C/c2cccc([N+](=O)[O-])c2)=N1	?	?	i	?	?	1.4µM
O=c1c2ccc(Cl)cc2[nH]c(=S)n1Cc1cccnc1	i	5.01µM	i	i	i	?
COc1cccc(OCC(O)CN2CCC(CN3C(=O)c4cccc5cccc(c45)C3=O)CC2)c1 (stereo not given)	?	i	14.1µM	?	?	i
CCOC(=O)N1CCC(n2c(=S)[nH]c3ccccc3c2=O)CC1	i	8.91µM	i	i	i	7.08µM
CCn1c(-c2ccccc2F)nc2cc(NC(C)=O)cc(C(=O)N3CCCCC3c3nccn3C)c21 (stereo not given)	nt	nt	nt	i	nt	nt
